# Test results published in PMC11442847.
# Biological target: Tubulin alpha-1C chain (UniProt Q9BQE3)
# Experiment: cross-link between two proteins; cross-linking mass spectrometry
# UniProt Q9BQE3, sequence (Q9BQE3 whole entry): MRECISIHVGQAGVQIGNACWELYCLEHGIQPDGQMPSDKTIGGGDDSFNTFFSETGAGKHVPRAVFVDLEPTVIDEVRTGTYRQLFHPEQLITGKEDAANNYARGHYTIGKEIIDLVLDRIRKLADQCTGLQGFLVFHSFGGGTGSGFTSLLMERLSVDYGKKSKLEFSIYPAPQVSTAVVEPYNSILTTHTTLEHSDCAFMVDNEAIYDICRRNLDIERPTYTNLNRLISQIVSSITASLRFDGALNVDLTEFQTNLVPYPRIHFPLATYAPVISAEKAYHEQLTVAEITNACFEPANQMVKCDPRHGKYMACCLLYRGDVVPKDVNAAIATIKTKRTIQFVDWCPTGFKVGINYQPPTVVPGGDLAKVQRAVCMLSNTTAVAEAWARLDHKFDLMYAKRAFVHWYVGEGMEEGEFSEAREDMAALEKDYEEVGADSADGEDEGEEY
substance,measurement,value
"Tubulin beta chain, P07437",listed as a hit,yes
